Reference: PubChem BioAssay AID2685 (National Center for Advancing Translational Sciences (NCATS), 2010)
The campaign covered roughly 320,000 compounds. About 2,100 (0.66%) were called active. Not shown: some 53% with an inconclusive outcome. Calls come from the whole dose curve; as a rule, active = well fitted inhibition curve with a large enough effect in the signal ratio, with a control signal flat (not every such curve was filed as active); inconclusive = small, poorly fitted or top-dose-only effect, or effect the other way, or a change in a side signal; inactive = flat fitted curve, though single readings scatter; the % refers to the signal ratio. Many of the other results were omitted from the sample, so actives are more common in it than they were.

assay: qHTS Assay for Lipid Storage Modulators in Drosophila S3 Cells; conditions: BODIPY lipid droplet fluorescence, 18-24 h, cells fed with added oleic acid; cell number change: measured here: cell count max response; series mostly up to 46.1 µM; lipid storage change, negative = inhibition: at the top concentration;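 for cell number change: cells counted by Cell Tracker Red CMTPX staining in the red channel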; for lipid storage change, negative = inhibition: % is set by controls: 0 for no effect and ±100 for the full control effect
Outline: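 Drosophila S3 cells loaded with oleic acid (400 uM, as added) and compounds at several concentrations; lipid droplets imaged by 488-nm laser-scanning cytometry, 500–530 nm intensity and object ratio to cell channel. Percent activity normalized to 20 uM Triacsin C.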
Potency is the fitted concentration of half-maximal effect.

Row | Compound | lipid storage change, negative = inhibition | cell number change [%] | outcome | Potency
1 | CN(C)c1ccc(/C=C2\C(=N)N3C(=NC2=O)Sc2cc(S(C)(=O)=O)ccc23)cc1 |  | 29.8 |  | 5.8 µM (active)
2 | Cc1cccc(NC(=O)c2cc(Cl)ccc2[N+](=O)[O-])c1 | 4.85% (inactive) |  |  | 
3 | O=C(CN1C(=O)/C(=C/c2cccc(Br)c2)SC1=S)NCCCN1CCOCC1 |  |  | inactive | 
4 | O=C(Nc1cccc(NC(=O)c2ccco2)c1)c1ccc([N+](=O)[O-])cc1 | 4.21% (inactive) | 3.56 |  | 
5 | CCc1nc(SCC(=O)NCc2ccco2)c2c(=O)n(C)c(=O)n(C)c2n1 |  |  | inactive | 
6 | O=C1CC(C(=O)Nc2cc(Cl)ccc2Cl)n2ncnc2N1 (centres undefined) | 6.51% [at 9.22 µM] (inactive) | -2.1 |  | 
7 | O=C(NCCc1ccc(Cl)cc1)Nc1ccc(F)cc1 | -17.8% (inactive) | -2.02 |  | 
8 | CC(C)CN(C(=O)C1CCCC1)C1CCS(=O)(=O)C1 (centres undefined) | -4.14% (inactive) | -27.9 |  | 
9 | COc1ccc(NC(=O)c2ccc(C)cc2)c[n+]1[O-] | 1.42% (inactive) | 9.2 |  | 
10 | CC(=O)N1CCN(S(=O)(=O)c2cccc(C(=O)OCc3cccc(F)c3)c2)CC1 |  | -11.8 |  | 6.51 µM (active)
11 | O=C(CBr)Nc1c2c(nn1-c1ccccc1)CSC2 |  | 23.5 | inactive | 
12 | CC(C)(C)c1ccc(C(=O)OCC(=O)NC2CC2)cc1 |  |  | inactive | 
13 | Nc1nc(SCC(=O)Nc2cccnc2Cl)n[nH]1 |  |  | inactive | 
14 | O=C(Nc1cccc(C(F)(F)F)c1)c1sc(Cl)nc1C(F)(F)F |  | -10.2 |  | 10.3 µM (active)
15 | CCc1cccc(NC(=O)CCCn2nc(CC)n3c(cc4occc43)c2=O)c1 |  | -27.3 |  | 20.6 µM (active)
16 | O=C(CN1CCC(C(=O)c2ccc(F)cc2)CC1)Nc1ccc(F)cc1 | -21.6% (inactive) | -11.2 |  | 
17 | CC1CC1C(=O)N(C)CC(=O)Nc1cccc(F)c1 (centres undefined) | -4.95% [at 0.0737 µM] (inactive) | -4.04 |  | 
18 | CCOc1ccc(NC(=O)CCN2CCCCC2)cc1 | -2.95% (inactive) | 9.23 |  | 
19 | COc1ccccc1C(=O)Nc1ccc(Br)c2cccnc12 |  | -27.2 |  | 1.64 µM (active)

Row | Compound | lipid storage change, negative = inhibition | cell number change [%] | outcome | Potency
20 | CC(C)c1ccc(S(=O)(=O)N2CCN(C(=O)C3CC3C)CC2)cc1 (centres undefined) | 9.88% [at 0.0737 µM] (inactive) | 13.5 |  | 
21 | NC(=O)c1ccccc1OCc1cccc2ccccc12 |  |  | inactive | 
22 | Nc1c(C(=O)Nc2ccccc2)sc2nc3c(c(-c4ccco4)c12)CCCC3 | 12.6% (inactive) | -3.84 |  | 
23 | CCc1ccc(CNC(=O)C2CCN(S(=O)(=O)N3CC(C)CC(C)C3)CC2)cc1 (centres undefined) | -15.9% (inactive) | 14.3 |  | 
24 | CSc1cccc(NC(=O)C2CC(=O)N(Cc3ccccc3)C2)c1 (centres undefined) | 6.25% (inactive) | 8.1 |  | 
25 | CCOc1ccc(-n2cnnn2)cc1S(=O)(=O)NCCc1ccc(OC)c(OC)c1 |  |  | inactive | 
26 | COC(=O)c1ccccc1NC(=O)CSc1nc(O)cc(=O)n1C1CCCC1 | 19.2% (inactive) | 6.94 |  | 
27 | CCOC(=O)CSc1ccc(S(=O)(=O)N(CC)CC)cc1[N+](=O)[O-] | 5.13% (inactive) | 15.5 |  | 
28 | COc1ccc2cc3cc(C(=O)NCCN4CCN(c5ccccc5F)CC4)oc3nc2c1 | -20.3% (inactive) | -11.8 |  | 
29 | Cc1ccc(C(C)C)c(OCCN2CCc3ccccc3C2)c1 | -43.6% (inactive) | -16.4 |  | 
30 | O=c1[nH]c2ccccc2nc1C(F)(F)F | 8.88% (inactive) | 17.1 |  | 
31 | CC1CCN(C2(O)C(=O)Nc3ccc([N+](=O)[O-])cc32)CC1 (centres undefined) |  | -1.63 | inactive | 
32 | CCOC(=O)c1nc2sc(C)c(C)c2c(=O)[nH]1 | 5.14% (inactive) | -3.45 |  | 
33 | O=C1COc2ccc(S(=O)(=O)N3CCN(c4cccc(Cl)c4)CC3)cc2N1 | 8.29% (inactive) | -0.295 |  | 
34 | O=C(Nc1ccnn1C1CCN(Cc2ccc(O)c(Cl)c2)CC1)C1CCCC1 | -0.76% (inactive) | 6.1 |  | 
35 | COc1ccccc1NC(=O)C1CCCN(S(=O)(=O)c2cnc[nH]2)C1 (centres undefined) | 7.37% (inactive) | 1.66 |  | 
36 | Nc1c(/C=C2/C=CC(=O)C(O)=C2)c(=O)nc2sc(CC(=O)N3CCCCC3)nn12 |  | -19.8 | inactive | 
37 | CC(O)CNC12CC3CC(CC(C3)C1)C2 (centres undefined) | -12.7% (inactive) |  |  | 
38 | Cc1cc(C)cc(NC(=O)N2CCN(S(C)(=O)=O)CC2)c1 | 14.6% (inactive) | 5.38 |  | 

Row | Compound | lipid storage change, negative = inhibition | cell number change [%] | outcome | Potency
39 | COc1ccc(C(C[N+](=O)[O-])n2nc(C)cc2C)cc1 (centres undefined) |  | -16.7 |  | 5.17 µM (active)
40 | Cc1cccc(NC(=O)C(c2ccccc2Cl)N2CCOCC2)c1 (centres undefined) | 2.74% (inactive) | 14.2 |  | 
41 | CCC(Sc1nc(N)cc(N)n1)C(=O)O (centres undefined) |  | -9.76 |  | 20.6 µM (active)
42 | COc1cccc(-c2cc(C(=O)NCC3CCCO3)c3cc(Br)cc(C)c3n2)c1 (centres undefined) | -22.3% (inactive) | -7.43 |  | 
43 | Cc1ccc(CN2CCN(Cc3cnc(N4CCOCC4)s3)CC2CCO)cc1 (centres undefined) |  | -2.17 | inactive | 
44 | COc1ccccc1NS(=O)(=O)c1ccc(C(=O)NCC(c2ccccc2OC)N(C)C)cc1 (centres undefined) | -24.9% (inactive) | 13 |  | 
45 | CCc1ccc2[nH]c(=O)c(CN(CCN(CC)CC)C(=O)Nc3ccccc3OC)cc2c1 |  | 22.1 | inactive | 
46 | O=C(CN1CCc2ccccc21)NC(=O)NCc1ccccc1 |  |  | inactive | 
47 | CCCC(O)(CCC)C(=O)NN(C(=O)OC)c1ccccc1 | 7.85% (inactive) | 12.3 |  | 
48 | CN(Cc1ccccc1)C(=O)COC(=O)c1ccccc1Nc1ccccc1 | -5.27% (inactive) | -9.93 |  | 
49 | COCCn1nnnc1SCC(=O)c1ccccc1 |  | 2.95 |  | 20.6 µM (active)
50 | CC(=O)Oc1ccccc1N(C(C)=O)S(=O)(=O)c1ccc(C)cc1 | 6.21% (inactive) | -8.62 |  | 
51 | CN1CCN(c2ccc(NC(=O)c3ccc(-c4cccc([N+](=O)[O-])c4)o3)cc2)CC1 | 17.2% (inactive) | 17.7 |  | 
52 | COc1ccccc1CNC(=O)c1oc2ccc(S(=O)(=O)N3CCOCC3)cc2c1C |  | -8.7 |  | 29.1 µM (active)
53 | COc1cc(/C=C2/C(=O)N(c3ccc(Br)cc3)N=C2C)cc([N+](=O)[O-])c1O |  |  | inactive | 
54 | CC1=C(C(=O)OCC2CCCO2)C(c2ccc(Cl)c(Cl)c2)NC(=O)N1 (centres undefined) | 0.886% (inactive) | 6.97 |  | 
55 | CC(NS(=O)(=O)c1ccc(OCC(=O)NCc2cccnc2)cc1)c1ccccc1 (centres undefined) |  | -6.31 |  | 0.651 µM (active)
56 | COc1ccc2oc(=N)c(C(=O)NCc3ccccc3)cc2c1 | -29.1% (inactive) | 8.47 |  | 
57 | Cc1nc([N+](=O)[O-])c(SCC(N)=O)n1Cc1ccccc1 | -0.96% (inactive) | 11.1 |  | 
